Screening data: PubChem BioAssay, National Center for Advancing Translational Sciences (NCATS)
TGFb inhibitor: qHTS for Inhibitors of TGF-b; HepG2 CAGA-GFP TGF-b/SMAD3 reporter, GFP fluorescence, 18 h; TGF-beta stimulated, 500 pg/mL final; Potency, µM (titrated, usually from 46.1 µM), hits mostly inhibitors; 410,000 compounds, 1.2% hits; further: nearly all actives have a fitted effect of over 65% in size
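HEPG2 CAGA-GFP, 1000 cells/well; 2 h settle, 37 C; cpd via pin tool; TGF-b 500 pg/mL final; 18 h, 37 C; GFP imaging ex488/em500-530; %Activity normalised to -TGF-b and +DMSO controls; CRC fit, curve class.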
HepG2 viability: qHTS for Inhibitors of TGF-b: Cytotox Counterscreen; HepG2 CAGA-GFP viability, ATP luminescence, 18 h; Potency, µM (top dose mostly 46.1 µM), hits mostly cytotoxic; 410,000 compounds, 0.76% hits
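CellTiter-Glo luminescence gave cytotoxicity after 18 hours at 37 degrees C. The cells were HepG2 CAGA-GFP in 1% FBS DMEM, stimulated with 500 pg/mL TGF-beta after compound addition. %Activity was normalised to no-cell wells (complete cell-killing) and DMSO (no toxicity), and curves were fitted and classified.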
ATXN2 expr inh: Primary qHTS for Inhibitors of ATXN expression. Potency, µM (titrated, usually from 57 µM), actives largely listed as inhibitors. AID 1745845, 2022. 360,000 compounds, 0.72% hits. HEK-293 ATXN2-luciferase reporter, luminescence, 24 h; further: nearly all actives have a fitted effect of over 55% in size
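ATXN2-luciferase reporter cells (luciferase flanked by upstream and downstream ATXN2 gene portions) were treated 24 h at 37 °C with compounds at up to 57 uM. SteadyGlo luminescence gave expression; GF-AFC fluorescence gave viability.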
ATXN viability: Viability Counterscreen for Primary qHTS for Inhibitors of ATXN expression; S2 cells (HEK-293 line with an ATXN2-luciferase reporter) viability, CellTiter-Fluor protease fluorescence, 24 h; Potency, µM (titrated, usually from 56.7 µM), most hits filed as cytotoxic; 400,000 compounds, 0.49% hits; further: nearly all actives have a fitted effect of over 40% in size
HT1080 IDH1KD tx: qHTS for induction of synthetic lethality in tumor cells producing 2HG: qHTS for the HT-1080-IDH1KD cell line; HT-1080 IDH1 knockdown viability, ATP luminescence, 48 h; Potency, µM (highest dose often 46.1 µM), most hits filed as cytotoxic; 360,000 compounds, 2% hits
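In this qHTS, HT-1080 cells depleted of IDH1 are exposed for 48 h at 37 °C to compound titrations. Toxicity is scored from CellTiter-Glo luminescence, with DMSO as full viability and medium alone as none.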
HT1080-NT tox: qHTS for induction of synthetic lethality in tumor cells producing 2HG: qHTS for the HT-1080-NT fibrosarcoma cell line; HT-1080-NT fibrosarcoma viability, CellTiter-Glo ATP luminescence, 48 h; Potency, µM (top dose mostly 46.1 µM), most hits filed as cytotoxic; 360,000 compounds, 1.6% hits;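 further: NT is the 2HG producing partner of a matched IDH1 knockdown line; nearly all actives have a fitted effect of over 55% in size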
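HT-1080-NT fibrosarcoma cells (2HG-overproducing), 750 cells/well in RPMI with 5% FBS, dosed after 2 h and incubated 48 h at 37C. CellTiter-Glo luminescence normalized to DMSO and no-cell wells; concentration-response curves fitted and classed.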
Hits are given with their value; - = inactive; ? = inconclusive; . = not tested or not shown; [ ] = another dose, or the depositor's remark. The list is not random: actives were taken first. Their share in the collection is about 3.8%. The call rests on the fitted dose curve; in most records, active means well fitted curve in the direction sought with a large enough effect; inconclusive means small, poorly fitted or top-dose-only effect, or another doubt; inactive means no such curve, though single readings can be large; an effect the other way counts as inactive or inconclusive.

SMILES | TGFb inhibitor | HepG2 viability | ATXN2 expr inh | ATXN viability | HT1080 IDH1KD tx | HT1080-NT tox
CC1C(c2ccccc2)N(C)C(c2ccccc2)C(C)C1(O)C#Cc1ccccc1 (stereo not given) | 11µM | - | - | ? | ? | -
CC(C)(C)OC(=O)N1CCC(c2c(C(=O)NC3CCCCC3)cnn2-c2cccc(Cl)c2)CC1 | 18µM | - | . | . | . | .
Cn1nccc1C(=O)Nc1cc(Cl)ccc1Cl | - | - | . | - | - | -
CN(C)c1ccc(/C=C/c2ccnc3ccccc23)c(F)c1 | ? | - | . | . | . | .
COCc1cc(Sc2ccc(Cl)cc2)nc(C)n1 | - | - | -[11.3 µM] | - | - | -
COc1ccc(C2c3c(-c4c(C)cc(C)cc4O)n[nH]c3C(=O)N2Cc2ccco2)cc1 (stereo not given) | ? | - | ? | 18µM | . | .
O=c1oc2ccc(Br)cc2cc1-c1nc2c(s1)CCc1ccccc1-2 | - | - | . | . | . | .
COc1ccc(OC)c(-c2cc(Cl)c3c(c2)CC(CNC(=O)c2cnn4cccnc24)O3)c1 (stereo not given) | . | . | . | - | . | .
COc1cccc(Cn2c(C(C)n3c(-c4cnccn4)nc4ccccc43)nc3ccccc32)c1 (stereo not given) | . | . | . | . | 15µM | ?
CCN1C(C(=O)c2ccccc2)=C(OC(=O)c2ccc(Cl)cc2)c2ccccc2S1(=O)=O | 11.2µM | - | . | . | . | .
O=c1c2c(-c3ccccc3)csc2nc2c3ccccc3c(NCCN3CCOCC3)nn12 | - | - | ? | . | 10µM | 15µM
Cc1ccc(CN2CC(C(=O)Nc3nc(C)cs3)CC2=O)cc1 (stereo not given) | - | - | . | - | - | -
CC(=O)N1CCC[C@H]1C(=O)NCC1Cc2cc(-c3cnccn3)cc(Cl)c2O1 (stereo not given in full) | . | . | . | - | . | .
Cc1cccc(N2CCN(C(=O)Cn3ncc4c3-c3cc(C)ccc3OC4)CC2C)c1 (stereo not given) | ? | - | ? | . | . | .
C/C(=N\NC(=O)c1cc(-c2cccs2)nc2ccccc12)c1ccccn1 | ? | - | 2.82µM | - | ? | ?
COc1ccc(S(=O)(=O)N(CC(=O)Nc2ccccc2Br)Cc2ccccc2)cc1 | - | - | - | ? | . | .
O=c1[nH]c(=O)n([C@H]2C[C@@H](O)[C@@H](CO)O2)cc1C=CBr | . | . | - | . | . | .
CCN1C(=O)C(CC(=O)Nc2ccc(OC)cc2)N(CCCN2CCN(c3ccc(F)cc3)CC2)C1=S (stereo not given) | - | - | - | - | 18.4µM | ?
Cc1cccc(-c2nnc(C3CCN(S(=O)(=O)c4cccc(Cl)c4)CC3)o2)c1 | ? | - | 1.6µM | 1.4µM | . | .
O=C(CSc1nc(=O)n(Cc2ccco2)c2c1CCC2)Nc1cccc(F)c1 | 7.9µM | - | ? | - | . | .
COc1ccc(-c2ccc3[nH]c4c(c3c2)CCN2C(=O)[C@@H]([C@H](C)O)[C@@H](N(C)C(=O)Nc3ccccc3)C[C@@H]42)cc1 | ? | - | ? | ? | 16µM | 23µM
CCc1ccc2occ(CC(=O)NCc3ccccc3)c2c1 | - | - | - | - | . | .
COC(=O)c1ccc(/C=C/C(=O)c2cccc(OC)c2)cc1 | ? | - | - | - | 23µM | ?
O=C(O)c1ccccc1C(=O)N1CCN(c2cccc(Cl)c2)CC1 | - | - | - | - | - | -
CCCN1CNc2c(c(=O)[nH]c(=S)n2CCc2ccc(OC)cc2OC)C1 | . | . | . | . | - | -
SMILES | TGFb inhibitor | HepG2 viability | ATXN2 expr inh | ATXN viability | HT1080 IDH1KD tx | HT1080-NT tox
COc1cc2nc(N3CCCN(C)CC3)nc(Nc3ccncc3)c2cc1OC | ? | - | . | . | . | .
CN(C)C(=O)CCc1ccc2c3c([nH]c2c1)[C@]1(CCC2CCCC2)[C@@H](C(=O)N2CCOCC2)C[C@H](CC(=O)NCc2cccc(C(F)(F)F)c2)C(=O)N1CC3 | 11µM | - | ? | . | - | -
C#CCOCCOCCOCCNc1nc(N2CCN(C(=O)C(Cc3cc4ccccc4[nH]3)n3cc(C(N)Cc4ccc(O)cc4)nn3)CC2)nc(N2CCN(C(=O)C(Cc3cc4ccccc4[nH]3)n3cc(C(N)Cc4ccc(O)cc4)nn3)CC2)n1 (stereo not given) | - | - | ? | 32µM | ? | ?
CC(C)(C)OC(=O)[C@H](Cc1ccccc1)NC(=O)c1[nH]cnc1C(=O)N[C@@H](Cc1ccccc1)C(=O)OCc1ccccc1 | ? | - | - | ? | - | -
CC1C(=O)N(S(=O)(=O)c2ccc([N+](=O)[O-])cc2)[C@H]1c1ccc2ccccc2c1 (stereo not given in full) | - | - | . | . | . | .
CCCCCc1c(-c2ccccc2)ncn1CCc1ccccc1OC | . | . | - | ? | ? | ?
CCC(=O)N(C1=C(NC)C(=O)c2ccccc2C1=O)C(C)C | ? | - | . | ? | 9.2µM | 4.6µM
